This note sets out measurements from PubChem BioAssay (NCI).

Among the test systems are SR leukemia; RPMI-8226 leukemia; OVCAR-8 ovarian; OVCAR-5 ovarian; OVCAR-4 ovarian; IGROV1 ovarian; OVCAR-3 ovarian; NCI/ADR-RES ovarian; HS 578T breast; SK-OV-3 ovarian.
Common to all, as to assay: NCI-60 one-dose screen, 48 h (100 = growth as untreated, 0 = no growth, -100 = all killed)
Common to all, as to conditions: 10 µM unless noted

The structures appear in SMILES notation. This is part of a sample that, as a whole, favours compounds with a hit. Of some 83,000 tested, about 20% had one in any assay.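 Plates (96-well) were seeded with cells, treated with compound at one concentration, and incubated for 48 hours before percent growth was determined.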 Unmarked numbers belong to inactive results. Activity calls are given as the source filed them. The calls were made as follows: active = growth percent below 10; inactive = the rest.

With `CC1CCN(C(=O)OCc2nc3nc(Cl)nc(N4CCOCC4)c3[nH]2)CC1`, the growth in the assay on SR leukemia is -28.6% (active); with RPMI-8226 leukemia it was -29.7% (active); in the assay with OVCAR-8 ovarian it was -29% (active); with OVCAR-5 ovarian it was -38.2% (active); in the assay on OVCAR-4 ovarian it was -54.1% (active); in the assay on IGROV1 ovarian, -68% (active). Besides, the growth was -92.8% (active) in the assay with OVCAR-3 ovarian and -18.6% (active) with NCI/ADR-RES ovarian.
In the case of `Cc1ccc(C2CC(c3cccc(Nc4ccncc4)c3)=NN2c2cc(Cl)cc(Cl)c2)cc1` (stereo not given), the growth in the assay on SR leukemia was 1.17% (active); with RPMI-8226 leukemia, 16.1%; in the assay on OVCAR-8 ovarian, -36.5% (active); in the assay with OVCAR-5 ovarian, 71.1%; in the assay with OVCAR-4 ovarian, 15%; in the assay on IGROV1 ovarian, 15.3%. Further, the growth was 61.7% in the assay with OVCAR-3 ovarian, 62.6% in the assay with HS 578T breast and 52.1% in the assay with NCI/ADR-RES ovarian.
Turning to `Clc1ccc(C2CC(c3cccc(Nc4ccncc4)c3)=NN2c2cc(Cl)cc(Cl)c2)cc1` (stereo not given), the growth in the assay on SR leukemia is 6.05% (active); with RPMI-8226 leukemia it was 43.4%; in the assay on OVCAR-8 ovarian, -7.8% (active); in the assay on OVCAR-5 ovarian it was 84.4%; in the assay on OVCAR-4 ovarian, 33.7%; in the assay with IGROV1 ovarian, 44.6%. Further, the growth in the assay on OVCAR-3 ovarian was 76.9%; with HS 578T breast it was 78%; in the assay with NCI/ADR-RES ovarian, 68.3%.
Take `CC(c1ccccc1)n1ccnc1CO` (stereo not given): the growth with SR leukemia is 104%; in the assay with RPMI-8226 leukemia, 95.6%; with OVCAR-8 ovarian it was 112%; in the assay on OVCAR-5 ovarian, 104%; in the assay with SK-OV-3 ovarian, 96.8%; in the assay with IGROV1 ovarian, 94.2%. In addition, the figures for the growth in the assay with OVCAR-3 ovarian, in the assay on HS 578T breast and in the assay with NCI/ADR-RES ovarian were 115%, 92.1% and 99.8%, respectively.
For the compound `COc1ccc(/C=C/C(=O)c2ccc(OC)c(OC)c2)cc1O`, the growth in the assay with SR leukemia was 18.6%; in the assay on RPMI-8226 leukemia it was 65.2%; in the assay on OVCAR-8 ovarian, 28.5%; with OVCAR-5 ovarian it was 97.5%; with SK-OV-3 ovarian, 104%; with IGROV1 ovarian, 74.5%. Also, the growth in the assay with NCI/ADR-RES ovarian is 5.7% (active).
`CCCCCN1C=C/C(=C\C(=O)N(C)c2ccc(Br)cc2)c2ccccc21`: the growth with SR leukemia was 90.5%; in the assay on RPMI-8226 leukemia, 89.1%; in the assay with OVCAR-8 ovarian, 89.4%; in the assay on OVCAR-5 ovarian it was 104%; in the assay on OVCAR-4 ovarian, 84.4%; with OVCAR-3 ovarian, 98.8%. In addition, the growth in the assay on HS 578T breast was 98.6%; with NCI/ADR-RES ovarian, 100%.
For the compound `C=C(C)[C@@H]1CC[C@]2(C(=O)NCC(=O)OC)CC[C@]3(C)[C@H](CC[C@@H]4[C@@]5(C)Cc6c([nH]c7ccccc67)C(C)(C)[C@@H]5CC[C@]43C)[C@@H]12`, the growth in the assay on SR leukemia was 47%; with RPMI-8226 leukemia, 53.2%; in the assay on OVCAR-8 ovarian, 85.4%; with OVCAR-5 ovarian, 100%; in the assay on OVCAR-4 ovarian, 66.5%; with IGROV1 ovarian it was 85.1%. For the same compound, the growth in the assay with OVCAR-3 ovarian is 64.6%; in the assay on HS 578T breast it was 95%; with NCI/ADR-RES ovarian, 91%.
In the case of `C/C(=C(/c1ccccc1)c1ccc(OCC(O)CNCCN2CCOCC2)cc1)c1ccccc1` (stereo not given), the growth in the assay on SR leukemia was 0.691% (active); in the assay with RPMI-8226 leukemia it was 20.4%; in the assay on OVCAR-8 ovarian, 78.2%; in the assay on OVCAR-5 ovarian it was 76.2%; in the assay on OVCAR-4 ovarian, 70.3%; in the assay with IGROV1 ovarian, 63.3%. Also, the growth in the assay on OVCAR-3 ovarian was 77.9%; in the assay with HS 578T breast it was 70.5%; with NCI/ADR-RES ovarian it was 80.2%.
In the case of `COc1ccccc1OCC(=O)N1CCCCCC1`, the growth in the assay with SR leukemia is 95.1%; in the assay with RPMI-8226 leukemia it was 101%; in the assay with OVCAR-8 ovarian it was 97.2%; with OVCAR-5 ovarian it was 94.8%; in the assay on SK-OV-3 ovarian, 109%; in the assay on IGROV1 ovarian, 104%. In addition, the growth in the assay with OVCAR-3 ovarian is 116%; in the assay on HS 578T breast, 107%; in the assay with NCI/ADR-RES ovarian it was 103%.
Turning to `CCCCc1ccc(Nc2nnc(SCC(=O)NC(=O)NCC)s2)cc1`, the growth with SR leukemia is 9.38% (active); in the assay with RPMI-8226 leukemia, 85%; in the assay on OVCAR-8 ovarian it was 74.1%; in the assay on OVCAR-5 ovarian it was 96.8%; in the assay on OVCAR-4 ovarian it was 104%; in the assay on OVCAR-3 ovarian it was 104%. The growth was 60.6% in the assay with HS 578T breast and 103% in the assay on NCI/ADR-RES ovarian.
Consider `CN1CCCC1=Nc1ccccc1`, for which the growth in the assay on SR leukemia is 91.9%; in the assay with RPMI-8226 leukemia, 107%; in the assay on OVCAR-8 ovarian, 105%; in the assay with OVCAR-5 ovarian, 118%; in the assay on IGROV1 ovarian, 111%; in the assay on OVCAR-3 ovarian it was 128%. For the same compound, the growth with HS 578T breast was 106%; in the assay with NCI/ADR-RES ovarian, 104%.
With `CCCCCCCCOc1ccc(/C=N/Nc2cc(C)nc3ccc(Cl)cc23)cc1`, the growth in the assay with SR leukemia was -23.3% (active); in the assay on RPMI-8226 leukemia, -3.13% (active); with OVCAR-8 ovarian it was -34.3% (active); in the assay on OVCAR-5 ovarian, 27.1%; in the assay on OVCAR-4 ovarian, -69.7% (active); with OVCAR-3 ovarian it was -93.1% (active). For the same compound, in the assay on NCI/ADR-RES ovarian, the growth is -22% (active).
Turning to `CCCCCCc1nc2nc(Cl)c(Cl)nc2[nH]1`, the growth in the assay with SR leukemia was 62.9%; in the assay on RPMI-8226 leukemia, 28.2%; in the assay on OVCAR-8 ovarian, 71.9%; in the assay with OVCAR-5 ovarian, 97.4%; with SK-OV-3 ovarian, 92%; in the assay on IGROV1 ovarian, 57.7%. For the same compound, the growth is 40.2% in the assay with OVCAR-3 ovarian, 76.4% in the assay on HS 578T breast and 66.7% in the assay with NCI/ADR-RES ovarian.
On to `Fc1ccccc1CSc1ncnc2nc[nH]c12`, for which the growth in the assay on SR leukemia was 105%; in the assay with RPMI-8226 leukemia it was 95.1%; with OVCAR-8 ovarian, 80.5%; in the assay on OVCAR-5 ovarian, 110%; in the assay with OVCAR-4 ovarian, 113%; with HS 578T breast, 111%. For the same compound, the growth with NCI/ADR-RES ovarian was 114%.
As for `COc1ccccc1/C=C1\COc2ccc(-c3ccccc3)cc2C1=O`, the growth in the assay on RPMI-8226 leukemia was -37.3% (active); in the assay on OVCAR-8 ovarian, 36.1%; in the assay on OVCAR-5 ovarian, 104%; in the assay on OVCAR-4 ovarian it was 76.1%; with SK-OV-3 ovarian it was 50.7%; with IGROV1 ovarian, 56.6%. The growth in the assay with OVCAR-3 ovarian is -29% (active); in the assay on HS 578T breast, 38.9%; in the assay on NCI/ADR-RES ovarian it was -45.6% (active).
